Calls of active or inactive are those of the source.
How the values were obtained:
[1] = system: PRMT1 (protein arginine N-methyltransferase 1); test: small molecules binding arginine methyltransferase PRMT1 – biochemical, small-molecule microarray, 635 nm fluorescence, primary screen (AID 1088); conditions: higher = more signal;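 note: binding of Prmt1 protein to compounds spotted on small-molecule microarray slides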
[2] = growth effects on S. cerevisiae YJM789 – YJM789 clinical isolate, OD600, 24 h, basal, primary screen (AID 1089); conditions: higher = more signal, called active from +8 up or from −8 down;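 note: growth of clinical yeast isolate S. cerevisiae YJM 789 seeded 1000 cells per well; test concentration not given here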
[3] = S. pombe growth modifiers, basal conditions – strain 972, OD600, 24 h, no modulator, primary screen (AID 1090);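 note: basal condition with compound alone and no growth modifier present; test concentration not given here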; conditions: S. pombe 972 growth, higher = more signal, called active from +8 up or from −8 down
[4] = budding yeast growth modifiers under rapamycin – strain BY4716, OD600, 96 h, primary screen (AID 1091); note: test concentration not given here; conditions: S. cerevisiae BY4716 + rapamycin, higher = more signal, called active from +8 up or from −8 down
[5] = target: Torsin-1A-interacting protein 2 (Homo sapiens) (UniProt Q8NFQ8); test: small molecules binding lysate-expressed LULL1 – cell lysate, human LULL1 lysate, 635/667 nm fluorescence, primary screen (AID 1092); conditions: small-molecule microarray, hLULL1 lysate binding, 635 nm fluorescence; higher = more signal;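 note: probe is lysate of COS7 cells overexpressing human LULL1; score merges per-feature 667 nm fluorescence with signal-to-noise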
[6] = optical density change of DRC41 E. coli – strain DRC41, OD650, 24 h, E. coli filamentation project, primary screen (AID 1093);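 note: MC1000 strain lacking acrAB efflux and sulA so SOS filamentation is blocked; test concentration not given here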; conditions: E. coli DRC41 growth, higher = more signal, called active from +8 up or from −8 down
[7] = probe aLefty2 binding to arrayed compounds – biochemical, biotinylated probe, 635/667 nm fluorescence, primary screen (AID 1094); conditions: small-molecule microarray, higher = more signal;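 note: score merges spot fluorescence near 667 nm with spot signal-to-noise ratio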
[8] = system: Noggin (protein binding on small-molecule microarray); test: small molecules binding Noggin protein – biochemical, 635/667 nm fluorescence, primary screen (AID 1095); conditions: 635 nm fluorescence, higher = more signal;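 note: score merges 667 nm feature fluorescence with signal to noise over triplicate slides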
[9] = target: Neurogenic locus notch homolog protein 3 (Homo sapiens) (UniProt Q9UM47); test: small molecules binding NOTCH3 protein – biochemical, 635/667 nm fluorescence, primary screen (AID 1096); conditions: small-molecule microarray, 635 nm fluorescence, higher = more signal
[10] = probe aEGFR binding to arrayed compounds – biochemical, biotinylated probe, 635/667 nm fluorescence, primary screen (AID 1097); conditions: small-molecule microarray, higher = more signal;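 note: probe is a biotinylated anti-EGFR antibody binding compounds printed on slides; score combines fluorescence near 667 nm and signal to noise of each spot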
[11] = system: Plasmodium falciparum Sir2 (PF13_0152, Sir2A); test: Plasmodium falciparum Sir2A binding compounds – biochemical, small-molecule microarray, 635 nm fluorescence, primary screen (AID 1098); conditions: fluorescence 635 nm, higher = more signal;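 note: score merges spot fluorescence intensity with its signal-to-noise ratio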
[12] = probe aDKK1 binding to arrayed compounds – biochemical, biotinylated probe, 635/667 nm fluorescence, primary screen (AID 1099); conditions: small-molecule microarray, higher = more signal;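 note: score merges 667nm spot fluorescence with signal to noise across triplicate slides; reference of the scale not given here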
[13] = probe aCHRDL2 binding to arrayed compounds – biochemical, biotinylated probe, 635/667 nm fluorescence, primary screen (AID 1100); conditions: small-molecule microarray, higher = more signal
[14] = change in splice reporter luminescence, either direction, cell-based, HEK293, spliceosome inhibition project, primary screen (AID 1101); conditions: HEK293 splicing luciferase reporter, 24 h, higher = more signal, called active from +8 up or from −8 down;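 note: HEK293 cells carrying a splicing-competent luciferase reporter gene; test concentration not given here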
[15] = target: Fibroblast growth factor 10 (Homo sapiens) (UniProt O15520); test: compounds binding fibroblast growth factor 10 – biochemical, small-molecule microarray, 635 nm fluorescence, primary screen (AID 1102); conditions: FGF10 binding, fluorescence 635 nm, higher = more signal
[16] = system: glycogen synthase kinase-3 (GSK3A per assay name; protocol says GSK3B); test: compounds binding glycogen synthase kinase-3 – biochemical, small-molecule microarray, 635 nm fluorescence, GSK3A, primary screen (AID 1103); conditions: fluorescence 635 nm, higher = more signal; note: the record names both GSK3A and GSK3B
[17] = target: Epidermal growth factor receptor (Homo sapiens) (UniProt P00533); test: compounds binding epidermal growth factor receptor – biochemical, small-molecule microarray, 635 nm fluorescence, primary screen (AID 1104); conditions: EGFR binding, higher = more signal;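 note: score merges 667 nm emission intensity with spot signal to noise over triplicate slides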
[18] = target: Follistatin-related protein 3 (Homo sapiens) (UniProt O95633); test: compounds binding follistatin-related protein 3 – biochemical, small-molecule microarray, 635 nm fluorescence, primary screen (AID 1105); conditions: FSTL3 binding, higher = more signal;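 note: score merges emission near 667 nm and signal to noise per printed spot across three slides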
[19] = target: Dickkopf-related protein 1 (Homo sapiens) (UniProt O94907); test: small molecules binding DKK1 protein – biochemical, small-molecule microarray, 635 nm fluorescence scan, primary screen (AID 1106); conditions: higher = more signal;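 note: score merges emission near 667 nm with signal to noise over three replicate slides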
[20] = system: Inhibin beta A chain (activin A); test: small molecules binding activin A – biochemical, small-molecule microarray, 635 nm fluorescence scan, primary screen (AID 1107); conditions: INHBA, higher = more signal;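 note: mouse activin A protein probed at 4.33 µg/mL on printed slides; score merges bound-protein fluorescence near 667 nm with spot signal-to-noise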

Sequence of Torsin-1A-interacting protein 2 (Homo sapiens) (Q8NFQ8 whole entry, looked up): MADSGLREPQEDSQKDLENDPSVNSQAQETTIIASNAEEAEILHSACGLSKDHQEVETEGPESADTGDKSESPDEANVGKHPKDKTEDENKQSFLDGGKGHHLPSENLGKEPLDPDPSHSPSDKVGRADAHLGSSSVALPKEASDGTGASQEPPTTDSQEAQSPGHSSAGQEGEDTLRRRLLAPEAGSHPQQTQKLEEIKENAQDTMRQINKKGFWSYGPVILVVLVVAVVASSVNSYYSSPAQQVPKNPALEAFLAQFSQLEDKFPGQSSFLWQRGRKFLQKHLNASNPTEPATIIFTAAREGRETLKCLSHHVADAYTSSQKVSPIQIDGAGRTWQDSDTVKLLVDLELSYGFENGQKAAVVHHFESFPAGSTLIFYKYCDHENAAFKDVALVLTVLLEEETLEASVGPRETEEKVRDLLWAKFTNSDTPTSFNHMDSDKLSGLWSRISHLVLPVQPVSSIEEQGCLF
Sequence of Dickkopf-related protein 1 (Homo sapiens) (O94907 whole entry, looked up): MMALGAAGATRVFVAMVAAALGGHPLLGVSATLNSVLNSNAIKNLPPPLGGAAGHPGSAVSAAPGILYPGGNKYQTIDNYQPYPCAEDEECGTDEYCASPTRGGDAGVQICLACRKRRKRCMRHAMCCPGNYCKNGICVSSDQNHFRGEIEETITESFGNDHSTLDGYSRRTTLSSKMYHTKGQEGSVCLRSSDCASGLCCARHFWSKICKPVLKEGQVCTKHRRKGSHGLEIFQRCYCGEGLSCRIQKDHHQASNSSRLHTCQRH
Sequence of Neurogenic locus notch homolog protein 3 (Homo sapiens) (Q9UM47 whole entry, looked up): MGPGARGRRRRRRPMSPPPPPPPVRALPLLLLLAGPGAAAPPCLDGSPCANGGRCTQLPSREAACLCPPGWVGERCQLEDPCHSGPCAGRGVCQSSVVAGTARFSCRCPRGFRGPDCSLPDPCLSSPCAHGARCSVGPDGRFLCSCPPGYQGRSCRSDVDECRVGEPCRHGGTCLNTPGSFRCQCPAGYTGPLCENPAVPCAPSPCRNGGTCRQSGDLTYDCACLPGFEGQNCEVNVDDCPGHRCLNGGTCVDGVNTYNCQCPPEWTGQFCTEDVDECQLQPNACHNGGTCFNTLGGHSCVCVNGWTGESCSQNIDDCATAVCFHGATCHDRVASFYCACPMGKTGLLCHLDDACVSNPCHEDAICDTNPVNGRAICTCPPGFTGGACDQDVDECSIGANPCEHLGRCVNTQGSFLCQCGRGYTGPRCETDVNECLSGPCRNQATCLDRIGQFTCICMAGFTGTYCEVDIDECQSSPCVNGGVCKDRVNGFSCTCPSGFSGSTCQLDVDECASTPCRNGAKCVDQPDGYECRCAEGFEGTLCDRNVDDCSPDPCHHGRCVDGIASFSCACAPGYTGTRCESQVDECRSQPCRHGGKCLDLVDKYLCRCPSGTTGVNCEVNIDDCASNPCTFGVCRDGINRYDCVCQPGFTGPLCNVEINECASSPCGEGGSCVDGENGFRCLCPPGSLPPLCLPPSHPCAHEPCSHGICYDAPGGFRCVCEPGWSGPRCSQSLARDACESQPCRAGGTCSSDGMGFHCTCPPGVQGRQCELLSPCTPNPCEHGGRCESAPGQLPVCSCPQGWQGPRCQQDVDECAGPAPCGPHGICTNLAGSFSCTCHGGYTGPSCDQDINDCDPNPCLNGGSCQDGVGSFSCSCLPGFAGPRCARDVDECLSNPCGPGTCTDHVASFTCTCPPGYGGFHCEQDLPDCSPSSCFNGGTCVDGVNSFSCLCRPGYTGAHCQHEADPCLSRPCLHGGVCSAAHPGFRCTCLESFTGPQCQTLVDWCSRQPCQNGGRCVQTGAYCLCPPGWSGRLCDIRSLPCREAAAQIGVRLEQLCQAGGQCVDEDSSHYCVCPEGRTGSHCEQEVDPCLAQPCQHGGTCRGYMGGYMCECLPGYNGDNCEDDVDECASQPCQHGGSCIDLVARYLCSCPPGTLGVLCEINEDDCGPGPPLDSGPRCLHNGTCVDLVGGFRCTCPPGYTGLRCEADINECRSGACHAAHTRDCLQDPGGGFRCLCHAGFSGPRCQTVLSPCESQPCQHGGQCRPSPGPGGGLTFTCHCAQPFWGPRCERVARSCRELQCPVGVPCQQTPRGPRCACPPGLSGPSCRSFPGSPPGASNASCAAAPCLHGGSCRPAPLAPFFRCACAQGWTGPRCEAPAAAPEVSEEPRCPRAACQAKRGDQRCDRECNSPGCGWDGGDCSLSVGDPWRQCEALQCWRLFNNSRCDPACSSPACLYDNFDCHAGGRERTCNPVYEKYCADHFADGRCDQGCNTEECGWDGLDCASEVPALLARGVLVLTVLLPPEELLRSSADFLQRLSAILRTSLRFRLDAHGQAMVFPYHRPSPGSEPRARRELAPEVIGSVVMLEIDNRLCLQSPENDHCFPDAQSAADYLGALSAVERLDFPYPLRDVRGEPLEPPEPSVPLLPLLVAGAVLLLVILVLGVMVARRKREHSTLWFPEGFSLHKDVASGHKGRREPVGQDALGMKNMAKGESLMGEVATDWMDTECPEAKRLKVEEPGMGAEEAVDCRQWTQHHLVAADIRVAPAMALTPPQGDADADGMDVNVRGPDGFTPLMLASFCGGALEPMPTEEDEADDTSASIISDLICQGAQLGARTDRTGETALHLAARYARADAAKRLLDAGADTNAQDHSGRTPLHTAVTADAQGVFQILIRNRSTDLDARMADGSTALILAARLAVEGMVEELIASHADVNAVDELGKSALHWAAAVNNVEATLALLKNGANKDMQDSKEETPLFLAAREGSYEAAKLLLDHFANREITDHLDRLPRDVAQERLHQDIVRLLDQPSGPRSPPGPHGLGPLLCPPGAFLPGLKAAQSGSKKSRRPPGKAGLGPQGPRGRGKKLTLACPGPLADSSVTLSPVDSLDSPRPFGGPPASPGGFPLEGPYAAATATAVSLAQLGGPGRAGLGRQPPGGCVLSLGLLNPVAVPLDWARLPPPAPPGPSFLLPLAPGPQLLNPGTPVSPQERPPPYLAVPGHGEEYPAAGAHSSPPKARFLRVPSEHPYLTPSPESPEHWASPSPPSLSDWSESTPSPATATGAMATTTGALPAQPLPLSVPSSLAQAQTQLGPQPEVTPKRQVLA
Sequence of Fibroblast growth factor 10 (Homo sapiens) (O15520 whole entry, looked up): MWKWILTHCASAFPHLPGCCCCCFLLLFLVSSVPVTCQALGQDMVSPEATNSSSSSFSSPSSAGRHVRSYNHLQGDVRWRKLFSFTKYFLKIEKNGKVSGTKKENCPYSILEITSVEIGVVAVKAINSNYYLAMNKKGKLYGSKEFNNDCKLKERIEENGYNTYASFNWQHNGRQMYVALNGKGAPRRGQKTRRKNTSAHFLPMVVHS
Sequence of Follistatin-related protein 3 (Homo sapiens) (O95633 whole entry, looked up): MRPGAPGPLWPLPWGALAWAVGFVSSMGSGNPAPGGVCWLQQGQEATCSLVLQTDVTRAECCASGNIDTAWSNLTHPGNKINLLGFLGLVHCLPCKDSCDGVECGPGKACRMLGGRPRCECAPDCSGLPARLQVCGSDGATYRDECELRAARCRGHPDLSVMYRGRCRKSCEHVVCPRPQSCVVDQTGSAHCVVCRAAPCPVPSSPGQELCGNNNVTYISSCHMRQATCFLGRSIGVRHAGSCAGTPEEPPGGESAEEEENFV
Sequence of Epidermal growth factor receptor (Homo sapiens) (P00533 whole entry, looked up): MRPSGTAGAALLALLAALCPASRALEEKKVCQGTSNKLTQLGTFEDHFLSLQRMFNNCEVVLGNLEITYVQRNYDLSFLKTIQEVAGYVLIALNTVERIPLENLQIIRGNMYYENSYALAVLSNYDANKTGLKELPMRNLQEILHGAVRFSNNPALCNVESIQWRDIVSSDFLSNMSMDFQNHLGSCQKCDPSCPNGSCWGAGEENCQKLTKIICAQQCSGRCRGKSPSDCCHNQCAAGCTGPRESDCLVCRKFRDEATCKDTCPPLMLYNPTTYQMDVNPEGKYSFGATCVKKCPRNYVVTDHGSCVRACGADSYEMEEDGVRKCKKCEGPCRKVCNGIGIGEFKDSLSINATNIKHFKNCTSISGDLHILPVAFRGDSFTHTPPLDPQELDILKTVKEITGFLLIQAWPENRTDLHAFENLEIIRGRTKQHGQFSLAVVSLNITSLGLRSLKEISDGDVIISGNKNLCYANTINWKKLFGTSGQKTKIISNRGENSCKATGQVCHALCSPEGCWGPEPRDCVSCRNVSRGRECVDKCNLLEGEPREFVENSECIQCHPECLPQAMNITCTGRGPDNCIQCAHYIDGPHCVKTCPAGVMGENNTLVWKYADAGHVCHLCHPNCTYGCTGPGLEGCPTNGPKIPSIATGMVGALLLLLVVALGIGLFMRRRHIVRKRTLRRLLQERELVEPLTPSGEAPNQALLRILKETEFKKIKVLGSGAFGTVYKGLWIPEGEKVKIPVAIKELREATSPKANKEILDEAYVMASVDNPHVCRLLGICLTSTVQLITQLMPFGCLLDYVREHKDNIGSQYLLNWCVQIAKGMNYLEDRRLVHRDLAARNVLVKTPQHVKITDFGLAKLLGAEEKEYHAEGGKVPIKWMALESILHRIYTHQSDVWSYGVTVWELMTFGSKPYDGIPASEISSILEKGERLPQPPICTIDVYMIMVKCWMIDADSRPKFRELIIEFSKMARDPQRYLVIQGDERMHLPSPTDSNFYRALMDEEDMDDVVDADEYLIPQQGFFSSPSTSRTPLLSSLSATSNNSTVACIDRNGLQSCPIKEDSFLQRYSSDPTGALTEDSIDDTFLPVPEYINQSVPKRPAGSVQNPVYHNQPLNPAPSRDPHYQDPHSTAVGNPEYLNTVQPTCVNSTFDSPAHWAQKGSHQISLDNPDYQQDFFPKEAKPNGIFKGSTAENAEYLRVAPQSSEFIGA

Row | SMILES | composite z-score [1] | z-score [2] | z-score [3] | z-score [4] | composite z-score [5] | z-score [6] | composite z-score [7] | composite z-score [8] | composite z-score [9] | composite z-score [10] | composite z-score [11] | composite z-score [12] | composite z-score [13] | z-score [14] | composite z-score [15] | composite z-score [16] | composite z-score [17] | composite z-score [18] | composite z-score [19] | composite z-score [20]
1 | CC(CCC(=O)OC[C@H]1O[C@H](C#Cc2ccccc2)C=C[C@@H]1Oc1ccc(C)cc1)=NOC(C)CN1CCCCc2nc(C)c(C)cc21 (stereo not given in full) | 0.479 | -0.167 (inactive) | -0.324 (inactive) | -0.773 (inactive) | 0.238 | 0.136 (inactive) | -0.0454 | -0.0193 | -0.171 | -0.18 | 0.508 | -0.241 | 0.159 | -0.176 (inactive) | 0.0616 | -0.555 | -0.598 | -0.159 | 0.191 | 0.69
2 | O=C1[C@H]2CCn3c(=O)n(Cc4cc5c(cc4Cl)OCO5)c(=O)n3[C@H]2[C@H](O)[C@@H]2O[C@H]12 | -0.0582 | 0.821 (inactive) | -0.315 (inactive) | -0.224 (inactive) | -0.297 | 0.662 (inactive) | -0.255 | 0.27 | -0.802 | -0.173 | 0.652 | -0.374 | -0.604 | 0.726 (inactive) | -0.41 | -0.734 | 0.413 | -0.0989 | 0.552 | 0.73
3 | CCN1C(=O)[C@H]2[C@H]3[C@H](O)[C@H](O)CC(=NOCC(C)C)[C@H]3CC[C@H]2C1=O | -0.332 | -0.349 (inactive) | 0.735 (inactive) | 0.512 (inactive) | -0.153 | 0.769 (inactive) | -0.019 | 0.569 | 0.599 | 0.0167 | 0.301 | -0.311 | -0.621 | 0.72 (inactive) | 0.531 | 0.636 | 0.732 | 0.732 | 0.817 | 0.122
4 | COC(=O)[C@H](C)NC(=O)CC=C[C@@H](C)[C@@H]1C=C[C@H](O)[C@@H](CO)O1 | 0.854 | 0.351 (inactive) | 0.245 (inactive) | 0.358 (inactive) | 0.248 | 1.02 (inactive) | -0.0381 | 1.34 | 0.873 | 0.241 | 0.141 | -0.607 | -1.28 | 0.386 (inactive) | 0.6 | 0.902 | 0.643 | 0.948 | 1.3 | 0.229
5 | O=C(NN=C1C[C@@H](O)[C@@H](O)[C@@H]2[C@@H]3C(=O)N(Cc4ccc5c(c4)OCO5)C(=O)[C@@H]3CC[C@@H]12)OCc1ccccc1 | -0.0443 | 0.186 (inactive) | -0.475 (inactive) | -0.4 (inactive) | 0.418 | 0.885 (inactive) | 0.0026 | -0.0248 | -0.142 | -0.0433 | -0.0768 | 0.618 | 0.828 | -1.41 (inactive) | -0.319 | -0.456 | -0.254 | -0.408 | -0.465 | 0.319

Source: PubChem BioAssay
